In PubChem BioAssay AID1379 (National Center for Advancing Translational Sciences (NCATS), 2008):
About 560 (0.28%) of roughly 200,000 compounds were called active. What follows is part of a selection rich in actives, with near analogues and random picks from the rest. Values without a mark were called inactive. Calls come from the whole dose curve; as a rule, active = well fitted inhibition curve with a large enough effect; inconclusive = small, poorly fitted or top-dose-only effect; inactive = flat fitted curve, though single readings scatter.

Biological target: Luciferin 4-monooxygenase (Photuris pensylvanica) (UniProt Q27757)
Test: Counterscreen for Luciferase (Kinase-Glo TM) Inhibition; note: nearly all actives have a fitted effect of over 60% in size
Conditions: ATP luminescence, 8 min; series mostly up to 38.3 µM; activity change, negative = inhibition: at the top concentration
Experimental: NCGC Assay Overview: NIH Molecular Libraries Screening Centers Network [MLSCN] NIH Chemical Genomics Center [NCGC] MLSCN Grant: None Luciferase (Kinase-Glo, Promega Corporation) was assayed for its ability to generate light using ATP and luciferin as substrates. The ATP concentration in the assay (10 uM) was within the linear range of enzyme activity for the assay conditions used.
NCGC Assay Protocol Summary: Four uL of substrate mix (final concentration, 50 mM imidazole pH 7.2, 50 mM KCl, 7 mM MgCl2, 10 uM ATP, 0.01% Tween 20, 0.05% BSA) was dispensed into white 1536 well plates. Twenty-three nL of compound was delivered by a pin tool and 2 uL of luciferase detection mix (Kinase-Glo, Promega)) was added. Following 8-minute incubation at ambient temperature, luminescence was measured by a ViewLux (Perkin Elmer) at 5 seconds exposure/plate.
% is set by controls: 0 for no effect and ±100 for the full control effect; potency is the fitted concentration of half-maximal effect.

SMILES | activity change, negative = inhibition | Potency
N/C(=N\OC(=O)Cc1ccc([N+](=O)[O-])cc1)c1ccccn1 | -13.1% | –
Cc1ccc(-c2cccc([C@H]3[C@@H]4C=CC[C@@H](C)[C@@H]4C(=O)N3Cc3ccccc3)c2)cc1 | 2.21% [at 39.9 µM] | –
COc1ccc(Cc2nc(-c3ccccn3)no2)cc1OC | 1.94% | –
COc1cc(OC)c2c(-c3cccc(-c4cccc(N)c4)c3)cc(=O)oc2c1 | -2.14% [at 39.9 µM] | –
C[C@H]1Cc2c(COc3ccccc3)nc3c(c2CO1)CN(C(=O)Nc1cccc(C#N)c1)CC3 | -0.91% [at 7.66 µM] | –
Cc1ccsc1/C=C1\SC(N2CCOCC2)=NC1=O | – | 12.6 µM (active)
CC1(OC(=O)c2ccc(Cl)nc2)C(=O)Cc2cc(-c3ccsc3)ncc2C1=O (centres undefined) | -0.318% [at 7.66 µM] | –
COC1(C2=NCCN2)COc2ccccc2O1 (centres undefined) | -1.93% | –
COc1cccc([C@@H]2Oc3ccc(Br)cc3C(=O)[C@H]2OC(=O)NCc2ccc3c(c2)OCO3)c1 | 0.893% | –
Cc1ccnc(NC(=O)c2ccoc2C)c1 | – | 6.31 µM (active)
COc1ccc2c(c1)O[C@@H](c1ccc3c(c1)OCO3)[C@H](OC(=O)NCCc1ccc(OC)c(OC)c1)C2=O | 0.102% | –
OC[C@H]1O[C@@H](n2cnc3c(NC4CCCC4)ncnc32)[C@H](O)[C@H]1O | -4.96% | –
COc1ccc(/C=C2\NC(=O)[C@@H]3Cc4ccccc4CN3C2=O)cc1 | -1.84% | –
C/C=C1\C2C=C(C)CC1(N)c1ccc(=O)[nH]c1C2 (centres undefined) | 1.02% [at 39.9 µM] | –
Cc1ccc(CC2(O)CCN(CCOc3ccc(O)cc3)CC2)cc1 | -0.52% [at 39.9 µM] | –
Brc1ccc(C2=NCCC(c3ccccc3)O2)cc1 (centres undefined) | 3.23% [at 39.9 µM] | –
O=C1OCCN1C(=O)[C@H]1[C@H](c2ccc(Cl)cc2)C(c2cccc(Cl)c2)=NN1c1ccc(Br)cc1 | 2.51% [at 39.9 µM] | –
COc1ccc(/C=N/NC(=O)c2ccccc2)cc1OS(=O)(=O)c1ccccc1 | -0.772% | –
N/C(=N\OC(=O)c1ccc([N+](=O)[O-])cc1)c1ccccn1 | – | 8.91 µM (active)
CCCCC/C=C\C[C@H](O)/C=C/C=C/C=C/[C@@H](O)CCCC(=O)O | -1.4% | –
Brc1ccc2nc(N3CCCC3)sc2c1 | -10.5% | –
C/C(Nc1ccc2oc(=O)ccc2c1)=C1/C(=O)CC2[C@@H]1C2(C)C (some centres undefined) | -0.876% | –
O=C1OCCN1C(=O)[C@H]1[C@H](c2ccccc2)C(c2ccc(F)cc2)=NN1c1ccccc1 | 4.83% [at 39.9 µM] | –
CC[C@H](C)[C@@H](NC(=O)O[C@@H]1C(=O)c2cc(OC)ccc2O[C@H]1c1cccc(OC)c1)C(=O)OC | 4.76% | –

SMILES | activity change, negative = inhibition | Potency
C[C@H]1Cc2c(-c3ccccc3)nc3c(c2CO1)CN(S(=O)(=O)c1ccc(Cl)c2nonc12)CC3 | -6.5% [at 7.66 µM] | –
CC(=NCc1ccco1)c1c(C(F)(F)F)[nH]n(-c2nc3ccccc3s2)c1=O | – | 8.91 µM (active)
Cc1ccc(C(=O)CNc2ccc(F)cc2)cc1 | 0.448% | –
Cc1nonc1C(=O)N/N=C/c1ccc(O)cc1 | – | 5.01 µM (active)
C=CCC(C)(O)c1ccco1 (centres undefined) | 1.24% | –
Cc1ccc(-c2nc3ccccc3[nH]2)cc1N | – | 6.31 µM (active)
O=C1C=C(c2ccccc2)CCC1 | -0.266% | –
O=C(Nc1nnc(C2CC2)s1)c1ccccn1 | – | 10 µM (active)
COc1ccc(N=Cc2c(O)[nH]c3ccccc23)cc1OC | -4.22% | –
COc1ccc(/C=C2\CCc3ccccc3C2=O)c(OC)c1OC | 0.525% | –
Nc1ncc(-c2cc3ccccc3oc2=O)s1 | – | 11.2 µM (active)
CCOc1cc(NC(=O)c2ccccn2)c(OCC)cc1NC(=O)c1ccc(OC)cc1 | -0.562% | –
CC(=NCc1ccco1)C1=C(O)c2ccccc2C1=O | -1.04% | –
Cc1cccc([C@H]2[C@@H]3C=CC[C@@H](C)[C@@H]3C(=O)N2Cc2ccccc2)c1 | -0.116% [at 39.9 µM] | –
COCCN1C(=O)N[C@@H](CCc2ccccc2)[C@H](C(C)=O)[C@H]1C | -8.66% [at 7.66 µM] | –
c1ccc(-c2noc(-c3cccs3)n2)nc1 | – | 12.6 µM (active)
COc1ccc(-c2nc3c(c4c2C[C@H](c2ccccc2)OC4)CN(C(=O)C2CC2)CC3)c(C)c1 | -7.98% [at 7.66 µM] | –
C=CCSc1nc2ccccc2[nH]1 | -7.25% | –
COc1nc(-c2ccc(Cl)cc2)ccc1-c1noc(-c2cccs2)n1 | 0.069% | –
N#Cc1cccc(CS(=O)(=O)c2nnnn2-c2cc(C(F)(F)F)cc(C(F)(F)F)c2)c1 | -0.728% | –
COc1ccc(NC(=O)c2cccc(NC(=O)c3ccco3)c2)c(OC)c1 | 0.933% | –
O=C(NCc1ccco1)O[C@@H]1C(=O)c2cc(Br)ccc2O[C@H]1c1ccc2c(c1)OCO2 | -0.751% | –
O=C1/C(=C/c2cccs2)CCc2ccccc21 | – | 11.2 µM (active)
C=CC1=C2C=C(C3CC3)N(C(CO)CO)C=C2C(=O)C(C)(OC(=O)c2ccco2)C1=O (centres undefined) | -0.389% [at 7.66 µM] | –

SMILES | activity change, negative = inhibition | Potency
S=C(NCCCc1cnc[nH]1)NCCCN(Cc1ccc(Cl)c(Cl)c1)c1ccc(Br)cn1 | 2.07% [at 39.9 µM] | –
Cc1ccccc1-c1ccc(C(=O)O)s1 | 3.14% [at 39.9 µM] | –
CCn1c(/C=N/NC(=O)c2ccc(OC)cc2)nc2ccccc21 | -1.47% | –
COc1ccc(-c2nc3c(c4c2C[C@H](c2ccccc2)OC4)CN(C(=O)c2ccco2)CC3)c(C)c1 | -7.1% [at 7.66 µM] | –
Cn1c(-c2ccco2)nc2cc3ccccc3cc21 | – | 12.6 µM (active)
COc1ccccc1C(=O)Nc1ccc(NC(=O)c2ccco2)c(C)c1 | – | 10 µM (active)
Cc1ccc(-c2cn3cc([N+](=O)[O-])ccc3n2)cc1 | -24.6% | –
COc1ccc(-c2nc3c(c4c2C[C@H](c2ccccc2)OC4)CN(S(=O)(=O)c2c(C)noc2C)CC3)c(C)c1 | -5.25% [at 7.66 µM] | –
COC(=O)C1=C(C(=O)OC)[C@@H]2N(C)c3ccccc3[C@@]23C[C@@H](C(=O)OC)N(S(=O)(=O)c2ccc(Br)cc2)C3=N1 | -4.44% [at 7.66 µM] | –
COc1cccc(C(=O)Nc2ccc(N3CCCC3)cc2)c1 | – | 4.47 µM (active)
COc1ccccc1CNC(=O)c1ccc(SC)cc1OC | -0.807% | –
O=C1CCC[C@@H]2CC(N3CCCCC3)C[C@@H]3CCN1[C@H]23 (some centres undefined) | 3.14% [at 39.9 µM] | –
OC[C@H]1O[C@@H](n2cnc3c(N[C@H]4CC5CCC4C5)ncnc32)[C@H](O)[C@@H]1O (some centres undefined) | -1.73% | –
C[C@@]12CCC(=O)C=C1CC[C@H]1C2[C@@H](O)C[C@]2(C)[C@@H]1CC[C@@]2(O)C(=O)COC(=O)C1CCCC1 (some centres undefined) | -5.73% [at 7.66 µM] | –
Cn1c(=O)n(C)c2cc(C(=O)Nc3ccc4c(c3)OCO4)ccc21 | 0.19% | –
C=CCN1c2ccccc2[C@]23C[C@@H](C(=O)OC)N(S(=O)(=O)c4ccc([N+](=O)[O-])cc4)C2=NC(C(=O)OC)=C(C(=O)OC)[C@H]13 | -1.89% [at 7.66 µM] | –
CC[C@@]12C=C(/C=C/c3ccccc3)[C@](CC)(C1)[C@H](c1ccccc1)CC2=O | inactive | –
C#CCCOC(=O)N1C2=NC(C(=O)OC)=C(C(=O)OC)[C@@H]3N(C)c4ccc(OC)cc4[C@]23C[C@H]1C(=O)OC | -8.5% [at 7.66 µM] | –
C=CC1=C2C=C(C3CC3)N(CC(C)C)C=C2C(=O)C(C)(OC(=O)c2ccco2)C1=O (centres undefined) | -1.36% [at 7.66 µM] | –
CCCCC[C@H](O)/C=C/[C@@H]1[C@@H](CC(=O)CCC(=O)O)[C@@H](O)C[C@H]1O | 0.788% | –
COCCN1C=C2C(=O)C(C)(OC(=O)C3CCCC3)C(=O)C=C2C=C1c1ccsc1 (centres undefined) | -8.74% [at 7.66 µM] | –
COC(=O)C1=C(C(=O)OC)[C@@H]2N(C)c3ccccc3[C@@]23C[C@@H](C(=O)OC)N(C(=O)c2ccco2)C3=N1 | -2.48% [at 7.66 µM] | –
Cc1ccc(N2CCN(C3=NC(=O)/C(=C\c4cccs4)S3)CC2)cc1 | 6.68% | –
O=c1c(O)c(Br)ccc2c(Br)c(O)c(O)c(O)c12 | -3.69% | –

SMILES | activity change, negative = inhibition | Potency
Cc1ccc(NC(=O)O[C@@H]2C(=O)c3cc(Br)ccc3O[C@H]2c2ccc3c(c2)OCO3)cc1Br | 0.235% | –
C=CCC1CCC(=O)N2CCCC12 (centres undefined) | 1.99% [at 39.9 µM] | –
COc1cc(NC(=O)c2cc([N+](=O)[O-])ccc2Br)ccc1NC(=O)c1ccco1 | 1.81% | –
COc1cccc(/C=N/Nc2cc(C)nc(-c3ccccc3O)n2)c1O | -0.876% | –
CCC1C/C(=C/c2cccs2)C(=O)/C(=C/c2cccs2)C1 (centres undefined) | 1.29% | –
O=C1OCCN1C(=O)[C@H]1[C@H](c2ccc(F)cc2)C(c2ccccc2)=NN1c1ccc(Br)cc1 | 2.64% [at 39.9 µM] | –
COc1ccc2nc(Nc3nc4cc5c(cc4s3)OCCO5)sc2c1 | 1.58% | –
CC1(OC(=O)C2CCCC2)C(=O)C=C2C=C(c3ccc(C#N)cc3)OC=C2C1=O (centres undefined) | -2.28% | –
COC(=O)CCCC1=CC2=CC(=O)C(C)(OC(=O)c3cccs3)C(=O)C2=CN1CC1CC1 (centres undefined) | -3.89% [at 7.66 µM] | –
C=CCn1c(C)cc(C2=NNC(=NCC)SC2)c1C | – | 7.94 µM (active)
O=C(Oc1ccccc1)c1ccc2nccnc2c1 | 5.55% | –
C=CC(C1=CC(=O)C=CC1=O)c1ccc(O)cc1 (centres undefined) | 0.217% | –
CCc1ccc(/C=C2\SC(N3CCOCC3)=NC2=O)cc1 | 0.0153% | –
COc1cccc(/C=N/NC(=O)c2[nH]nc3c2CCc2ccccc2-3)c1O | -1.04% | –
COCOc1cc(OC)ccc1C(=O)/C=C/c1ccc([N+](=O)[O-])cc1 | -1.04% | –
Cc1csc(-c2coc3cc(O[C@@H]4O[C@H](CO)[C@@H](O)[C@@H](O)[C@H]4O)ccc3c2=O)n1 | – | 3.55 µM (active)
COc1ccc(-c2noc(-c3ccc(C)cc3)n2)cc1 | -1.12% | –
c1csc(-c2nc(-c3ccncc3)no2)c1 | -13.5% | –
COC(C)C(C(=O)OCC1=CCN2CC[C@H](O)[C@@H]12)C(C)C (some centres undefined) | 0.48% | –
CCCCCCCC[C@@H](O)/C=C/C=C/C=C\[C@@H](O)CCCC(=O)O | -0.585% | –
COc1ccccc1C(=O)NNC(=O)c1ccc(NC(=O)c2ccccc2)cc1 | 2.71% | –
COc1ccc(-c2cn3ccsc3n2)cc1 | -24.5% | –
